# Measured values as given in PubChem BioAssay (NCATS).
# Records with an inconclusive call do not appear. Entries that show only a call come without a potency. Calls of active or inactive are those of the source. The call rests on the fitted dose curve; in most records, active means well fitted cell-killing curve with a large enough effect; inconclusive means small, poorly fitted or top-dose-only effect, or effect the other way; inactive means flat fitted curve, though single readings scatter.
# Test system: PA-1
# Test: Primary qHTS to identify gynecologic anti-cancer compounds using libraries of approved drugs and bioactive compounds (AID 1345084); further: nearly all actives have a fitted effect of over 55% in size
# Settings: Gynecologic cancer cell panel viability, ATPlite luminescence, 48 h; series mostly up to 57.5 µM
# Outline: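 In this quantitative HTS, cell killing is estimated from loss of ATP-dependent luciferase light. Cells see five compound concentrations over a 48 h exposure.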
# Potency means the concentration at half of the fitted maximal effect.
Structure (SMILES),Potency,"activity change, negative = cytotoxicity"
COc1ccccc1OCCNCC(O)CCOc1cccc2[nH]c3ccccc3c12 (centres undefined),inactive,–
O=C1COC2(CCN(S(=O)(=O)c3ccc(-c4ccc5cccnc5c4)cc3)CC2)CN1C1CC1,inactive,–
CC(C)c1ccc(NC(=O)Cn2cnc3c2c(=O)n(C)c(=O)n3C)cc1,inactive,–
CC(C)(C)C1CCN(C(=O)n2ncc(C(O)(c3ccccc3)c3ccccc3)n2)CC1,inactive,–
COc1ccc(NC(=O)c2ccc(C(=N)N(C)C)cc2)c(C(=O)Nc2ccc(Cl)cn2)c1,inactive,–
CC(C)=CCC/C(C)=C/COCC1OC(n2ccc(=O)[nH]c2=O)C(O)C1O (centres undefined),inactive,–
CCOc1cc(C(C)(C)C)ccc1C1=NC(C)(c2ccc(Cl)cc2)C(C)(c2ccc(Cl)cc2)N1C(=O)N1CCN(CCCS(C)(=O)=O)CC1 (centres undefined),6.31 µM (active),–
CC(C)(C)NC(=O)[C@H]1CC[C@H]2[C@@H]3CC[C@H]4NC(=O)CC[C@]4(C)[C@H]3CC[C@]12C,inactive,–
COc1ccc(-c2cnc3c(-c4cccc5ncccc45)cnn3c2)cc1,inactive,–
CCOC(=O)c1cnn(-c2ccccc2)c1NC(=O)c1cc2nc(-c3ccco3)cc(C(F)(F)Cl)n2n1,inactive,–
C=C(C)C(=O)OC1CC2(C)OC(=CC2=O)C(=C)CC2OC(=O)C(=C)C12 (centres undefined),7.94 µM (active),–
C[C@]12CC[C@@H]3c4ccc(O)c(O)c4CC[C@H]3[C@@H]1CCC2=O,inactive,–
Cc1cc2c(F)c(Oc3ncnn4cc(OCC(C)OC(=O)C(C)N)c(C)c34)ccc2[nH]1 (centres undefined),inactive,–
COc1c(C(O)CC(C)C)ccc2c1C(=O)OCc1cc(C)cc(O)c1O2 (centres undefined),inactive,–
O=C(NCCCN1CCC2(CC1)OCc1ccccc12)[C@H]1CCCN1Cc1ccccc1,inactive,–
O=C(NCCN1CCC(n2c(=O)[nH]c3ccccc32)CC1)c1cc2cc(F)ccc2[nH]1,inactive,–
CCCCCc1ccc(/C=C/C(=O)Nc2cc(Cl)ccc2C(=O)O)cc1,inactive,–
CCCc1cc(C)n(C)c(=O)c1CN(C)C(=O)c1cc(-c2ccc(N3CCN(C(C)C)CC3)nc2)cc2c1cnn2C(C)C,inactive,–
C=CC(C)(O)CC/C=C(/C)COC(=O)C(C)C1CCC(C)(C=C)O1 (centres undefined),inactive,–
COc1c(C)cc(NC(=O)c2nn(Cc3ccc(F)cc3)c3c2CN(C(=O)c2ccc[nH]2)C[C@]3(C)C(N)=O)cc1C,–,15.5% [at 11.6 µM] (inactive)

Structure (SMILES),Potency,"activity change, negative = cytotoxicity"
C=C1C(=O)O[C@@H]2C(OC(=O)/C(C)=C\C)/C(C)=C\C(=O)/C=C(\C)C[C@H](O)[C@@H]12 (some centres undefined),10 µM (active),–
C[C@@]12C(=O)N(c3ccc(C(=O)Nc4cccc5cccnc45)cc3)C(=O)[C@@H]1[C@@H]1C=C[C@H]2C1,inactive,–
CC(=O)O[C@]1(C(C)=O)CC[C@H]2[C@@H]3CCC4=CC(=O)CCC4=C3[C@@H](c3ccc(N(C)C)cc3)C[C@@]21C,inactive,–
CC(C)S(=O)(=O)NC[C@H](C)c1ccc(-c2ccc(CCNS(C)(=O)=O)cc2)cc1,inactive,–
Cc1ccc(C(C)C)c(O[C@@H]2O[C@H](CO)[C@@H](O)[C@H](O)[C@H]2O)c1,inactive,–
CC(OC1OCCN(Cc2n[nH]c(=O)[nH]2)C1c1ccc(F)cc1)c1cc(C(F)(F)F)cc(C(F)(F)F)c1 (centres undefined),inactive,–
COCCCNC(=O)c1ccc(Cn2c(=O)c3ccccc3n(Cc3ccc(C(C)C)cc3)c2=O)cc1,inactive,–
CN1CCC(NC(=O)c2cc(-c3c(O)cc(O)cc3Oc3ccc([N+](=O)[O-])cc3)on2)CC1,0.794 µM (active),–
Nc1nc2c(ncn2C2OC3COP(=O)(O)OC3C2O)c(=O)[nH]1 (centres undefined),inactive,–
CC(=O)O[C@H]1CC[C@]2(C)[C@H]3CC[C@]4(C)Oc5oc(C)cc(=O)c5C[C@H]4[C@]3(C)CC[C@H]2C1(C)C,inactive,–
C/C=C(/C)C(=O)OC1C=C2C3C(C)C(C)C(OC(=O)C(C)C(C)O)CC3(C)CCC2(C)C2(C)CC(OC(C)=O)C3C(C)(C)C(O)C(=O)CC3(C)C12 (centres undefined),inactive,–
COC1C(OC(=O)/C=C/C=C/C=C/C=C/C(=O)O)CCC2(CO2)C1C1(C)OC1CC=C(C)C (centres undefined),inactive,–
COC1C=C(C)C(O)(CO)C2(C)CCCC(C)(C)C12 (centres undefined),inactive,–
C[C@H]1CC[C@@]2(OC1)O[C@H]1CC3[C@@H]4CC[C@@H]5C[C@@H](O[C@@H]6O[C@H](CO)[C@@H](O[C@@H]7O[C@H](CO[C@@H]8OC[C@@H](O)[C@H](O)[C@H]8O)[C@@H](O[C@@H]8O[C@H](CO)[C@H](O)[C@H](O)[C@H]8O)[C@H](O)[C@H]7O)[C@H](O)[C@H]6O)CC[C@]5(C)C4CC[C@]3(C)[C@H]1[C@@H]2C (some centres undefined),–,-0.202% [at 11.6 µM] (inactive)
CCC(CC)(NC(=O)C(C)C)C(=O)N[C@@H](CCCN=C(N)N)C(=O)NC1(C(=O)NC(c2ccc(F)cc2)c2ccc(F)cc2)CCCC1,inactive,–
COc1ccc(S(=O)(=O)Nc2c(C)cc(C)cc2C)cc1,inactive,–
CC(C)OC(=O)N1CCC(Oc2ncnc3c2cnn3-c2ccc(S(C)(=O)=O)cc2F)CC1,inactive,–
O=C(NCCO)c1cccc(-c2cc(Nc3ccc(OC(F)(F)F)cc3)ncn2)c1,inactive,–
Cc1ccc(-c2c(C(=O)CCl)n(CCCO)c3ncnc(N)c23)cc1,inactive,–
